Reference: PubChem BioAssay (Tox21)
Calls of active or inactive are those of the source. The call rests on the fitted dose curve; in most records, active means well fitted curve in the direction sought with a large enough effect in the repeat runs; inconclusive means weak or mixed curves; inactive means flat fitted curve, though single readings scatter.

Test: qHTS assay to test for compound auto fluorescence at 590 nm (red) in HepG2 cells (AID 720674)
Settings: HepG2 autofluorescence, red 540/590 nm, 1 h; series mostly up to 91.3 µM; fluorescence, relative to Rose Bengal: at the top concentration
Source text: U.S. Tox21 Program National Center for Advancing Translational Sciences [NCATS] NIH Chemical Genomics Center [NCGC] U.S. Environmental Protection Agency [EPA] National Institutes of Environmental Health Sciences [NIEHS] National Toxicology Program [NTP] U.S. Food and Drug Administration [FDA] Tox21 Assay Overview: Compound auto fluorescence often interferes with screening of the compound library against various biological targets and signaling pathways. Some of these compounds may have fluorophoric properties. Such properties may interfere with the assay outputs resulting in false positives and/or negatives. To decrease such complications and ensure the compound activities are relevant in terms of biological response, the Tox21 10K compound library was screened for auto fluorescence. From the fluorophores used as reporter signals in our screening assays, the auto fluorescence equivalencies of compounds against three fluorophores have been evaluated: Triamterene, Fluorescein and Rose Bengal sodium for blue, green and red fluorescence, respectively. The fluorescence intensities were measured using Excitation/Emission wavelengths at 405/460nm, 485/535nm and 540/590nm for blue, green and red labels, respectively. This assay includes the red fluorescence data.
Tox21 Assay Protocol Summary: 2,000 HepG2 cells in 5 uL of culture medium (MEM containing 10% FBS) per well were dispensed into black wall/clear bottom 1536-well plates using a Multidrop Combi Dispenser (ThermoFisher Scientific, Waltham, MA). The assay plates were incubated overnight at 37 C to allow cell attachment to the well bottom, followed by the transfer of 23 nL compound or DMSO vehicle by a pintool work station (Kalypsys , San Diego, CA). After the assay plates were incubated for 1 hr at 37 C and 5% CO2, fluorescence intensities in the assay plates were measured by an Envision (PerkinElmer, Shelton, CT) plate reader using three labels for measuring blue, green and red fluorescence at […] 460, 535 and 590 nm respectively.
On the % scale 0 is the no-effect control and ±100 the full control effect.

Structure (SMILES)	outcome	fluorescence, relative to Rose Bengal
C[C@]12C/C(=C/O)C(=O)C[C@@H]1CC[C@@H]1[C@@H]2CC[C@@]2(C)[C@H]1CC[C@]2(C)O	inactive	
CC(C)N(C(=O)CCl)c1ccccc1	inactive	
Clc1cc(Cl)c(-c2cc(Cl)c(Cl)cc2Cl)cc1Cl		-0.279% [at 46 µM] (inactive)
CC1(C)[C@H](/C=C2\CCSC2=O)[C@@H]1C(=O)OCc1coc(Cc2ccccc2)c1		-0.257% (inactive)
COc1cnc(OC)n2nc(NS(=O)(=O)c3c(OCC(F)F)cccc3C(F)(F)F)nc12		-0.0159% (inactive)
C[N+]1(C)[C@@H]2CC[C@H]1CC(OC(=O)C(CO)c1ccccc1)C2 (stereo not given in full)	inactive	
CC(=O)[O-].CC(=O)[O-].O.O.[Zn+2]		-0.141% (inactive)
N#Cc1c[nH]cc1-c1cccc2c1OC(F)(F)O2		-0.009% (inactive)
Oc1ccc2[nH]cc(CCCCN3CC=C(c4ccccc4)CC3)c2c1		-0.108% [at 46 µM] (inactive)
CNN		0.076% [at 95.7 µM] (inactive)
CCNS(=O)(=O)C(F)(F)C(F)(F)C(F)(F)C(F)(F)C(F)(F)C(F)(F)C(F)(F)C(F)(F)F		0.227% (inactive)
Oc1cc(Cl)cc(Cl)c1		-0.326% (inactive)
Nc1c(Cl)c(Cl)c(Cl)c(Cl)c1Cl		-0.604% (inactive)
[C-]1=CC=CC1.[Cl][Zr+2][Cl].c1cc[cH-]c1		0.0436% [at 95.7 µM] (inactive)
CC(C)NCC(O)c1ccccc1Cl (stereo not given)		0.382% [at 46 µM] (inactive)
Cc1c([N+](=O)[O-])cc2c(c1[N+](=O)[O-])C(C)(C)CC2(C)C		0.185% (inactive)
ClC(Cl)C(Cl)(Cl)Cl		0.297% (inactive)
CCN1CCC2(CC1)COc1cc3c(cc12)N(C(=O)c1ccc(-c2ccc(-c4nnc(C)o4)cc2C)cc1)CC3		-0.118% (inactive)
CCOP(=S)(NC(C)C)Oc1ccccc1C(=O)OC(C)C (stereo not given)		-0.0805% (inactive)
CCC(C)Nc1c([N+](=O)[O-])cc(C(C)(C)C)cc1[N+](=O)[O-] (stereo not given)		-0.0582% (inactive)

Structure (SMILES)	outcome	fluorescence, relative to Rose Bengal
ClC1=C(Cl)[C@]2(Cl)[C@@H]3[C@H]4C[C@H]([C@@H]5O[C@H]45)[C@@H]3[C@@]1(Cl)C2(Cl)Cl	inactive	
COP(=O)(OC)O/C(=C\Cl)c1cc(Cl)c(Cl)cc1Cl		0.0129% (inactive)
Cc1nn(-c2cc(NS(C)(=O)=O)c(Cl)cc2Cl)c(=O)n1C(F)F		-0.0043% (inactive)
O=S(=O)(O)F		-0.0722% [at 95.7 µM] (inactive)
CCN(CC)CCN1C(=O)CN=C(c2ccccc2F)c2cc(Cl)ccc21		-0.0906% [at 46 µM] (inactive)
CCOP(=O)(Sc1ccccc1)Sc1ccccc1		-0.516% (inactive)
Clc1ccc(C(Cl)(Cl)Cl)cc1Cl		-0.018% (inactive)
Cc1ccccc1OP(=O)(Oc1ccccc1C)Oc1ccccc1C		0.0729% (inactive)
CCCCON=O		0.147% [at 95.7 µM] (inactive)
CCO/N=C(\CC)C1=C(O)CC(c2c(C)cc(C)cc2C)CC1=O (stereo not given)		0.46% (inactive)
COP(=S)(OC)Oc1ccc([N+](=O)[O-])c(C)c1		-0.225% (inactive)
C=CC(=C)C		0.0331% (inactive)
CSC(=O)c1c(C(F)F)nc(C(F)(F)F)c(C(=O)SC)c1CC(C)C		0.299% (inactive)
CCN(CC)Cc1nccn1-c1ccc([N+](=O)[O-])cc1C(=O)c1ccccc1Cl		-0.0955% [at 46 µM] (inactive)
CC(C)c1c(CN(C)C(C)Cc2ccccc2)n(C)n(-c2ccccc2)c1=O (stereo not given)		0.213% [at 18.6 µM] (inactive)
ClCBr		-0.0853% [at 95.7 µM] (inactive)
COC(=O)/C=C(\C)OP(=O)(OC)OC		0.0171% (inactive)
CCCN		0.284% (inactive)
NC1CCC(CC2CCC(N)CC2)CC1 (stereo not given)		0.118% (inactive)
CC(C)(C)c1ccc(OP(=O)(Oc2ccccc2)Oc2ccccc2)cc1		-0.0477% (inactive)
